Measurements published in ChEMBL document CHEMBL3988442, “University of Dundee, Small-Polar-MMV Screening Library” (2021).
Screen size: about 48,000 compounds; about 13,000 (27%) showed an effect of 50% or more. The list shows a part of the results.

Tested on: Wolbachia pipientis
Test: Anti-Wolbachia Cell-Based Screen
Type: functional
Design: scale not given: in the data most compounds retested in dose-response had high values
Details: 5 µM

Compound	Percent Effect [%]
COCCC(=O)N1C[C@@H]2COC[C@]2(COCc2cccnc2)C1	-10.08
CCC(C)NC(=O)c1ccc(CNC(=O)CCC(C)C)cc1 (configuration not stated)	19.34
Cc1nc(CC(=O)N2CCCC2c2nc(C(C)C)no2)cs1 (configuration not stated)	-8.92
COc1ccc(C(=O)N2CCC(Oc3ccc(C)cc3)(C(=O)O)CC2)o1	-8.575
CS(=O)(=O)N1CCc2[nH]nc(Cc3cccs3)c2C1	98.95
O=C(O)C(F)(F)F.O=C([C@@H]1COC[C@H]2CN(c3ccncn3)C[C@H]21)N1CCCC1	-1.455
CN(Cc1ccc(C#N)cc1)Cc1noc(C(C)(C)C)n1	1.419
Fc1cccc(N2CCCC3(C2)CN(c2ncccn2)CCO3)c1.O=C(O)C(F)(F)F.O=C(O)C(F)(F)F (configuration not stated)	-1.466
Cn1cccc1CCC(=O)N1CCC2(CC1)c1ccccc1CC2O (configuration not stated)	8.573
CNc1ncc(CN(C)Cc2cc(O)c3cc(F)ccc3n2)cn1	-2.585
c1ccc(CN2CCOC[C@H]2c2nc(-c3ccncc3)c[nH]2)nc1	-4.896
Cc1cccc(S(=O)(=O)N2CCCc3c(c(=O)n(C)n3C)C2)c1	-4.559
CCc1cnc(N2CCN(CC(=O)Nc3c(C)n[nH]c3C)CC2)s1	-15.52
CCOCC(O)CN1CCN(C(=O)c2ccnc(N(C)C)c2)CC1 (configuration not stated)	-11.71
COCCN(C)C[C@@H]1CN(C(=O)c2c(F)ccc(OC)c2F)C[C@@H]1CO	-13.51
CC1CCc2nc(O)c(C(=O)NCc3cccc(F)c3)cc2C1 (configuration not stated)	-1.382
COc1ccc(OCCCN(C)C(=O)C2CCCN2C(N)=O)cc1 (configuration not stated)	-3.357
Cc1c[nH]c(CN2CCOC(c3ccc(F)cc3)C2)c(C)c1=O (configuration not stated)	1.733
COc1ccccc1[C@@H]1CN(CC2CCC2)C[C@H]1C(=O)O	-30.09
CN(c1ncnc2c1cnn2C)C1CCCN(c2cccnn2)C1 (configuration not stated)	-20.96
COc1ccc(C(C)C)cc1C1CC(=O)NCc2nc(N(C)C)sc21 (configuration not stated)	-38.77
CCOC(=O)C(C)Nc1ccc(CCN2CCOCC2)cc1 (configuration not stated)	97.92
CC(C)CN1C[C@@H]2C(=O)N(C)C3(CCN(C(=O)C(C)C)CC3)[C@@H]2C1.O=C(O)C(F)(F)F	15.99

Compound	Percent Effect [%]
CCOc1ccccc1OCC(=O)NCc1ncc(C)c(OC)c1C	8.111
CNS(=O)(=O)c1ccc(C(=O)N2CCCC2c2cnn(C)c2)o1 (configuration not stated)	-2.298
CC/N=c1\nc(NCC)nc2n1C(O)(Nc1cccc(Cl)c1Cl)CS2 (configuration not stated)	212.9
Cc1nc(CN2C(=O)COC3(CCN(C(N)=O)CC3)C2C)cs1 (configuration not stated)	117.7
O=C(Nc1ccc(OCc2cccc(F)c2)c(F)c1)C1COCCO1 (configuration not stated)	-24.38
CCC(=O)Nc1cccc(OCC(=O)N(C)Cc2nccn2CC)c1	-14.09
CC1CN(C(=O)c2ccnc(OCCN(C)C)c2)c2ccccc21 (configuration not stated)	5.142
COc1cccc(Nc2nc(C3CCCNC3)c3sc(C)c(C)n23)c1.Cl (configuration not stated)	119.3
CCCS(=O)(=O)N1C[C@@H]2COC[C@]2(CN2CCOCC2)C1.O=C(O)C(F)(F)F	-7.734
COc1cccc(/C=C/CCN2CCC(C(=O)N3CCCC3)CC2)c1	-5.123
OCC1(CC2CC2)CCCN(Cc2cnc(C3CCCCC3)nc2)C1 (configuration not stated)	-2.459
O=C(NC1CC1)C1(Cc2cc(-c3ccc(F)cc3F)no2)CCOCC1	116.7
O=C(c1ccc2c(c1)CCC2)N1C[C@@H](CN2CCOCC2)[C@@H](CO)C1	-9.126
CCn1c(C2CCCN2Cc2noc(C(C)(C)C)n2)nc2ccccc21 (configuration not stated)	117.3
CC(C)c1nccn1CC(=O)Nc1ccnn1C(C)C(C)C (configuration not stated)	205.7
Cc1nc(C(=O)N(Cc2c(C)nn(C)c2C)C(C)C)cs1	0.2586
O=C(C1CC1)N1CCC(C(=O)N2CCC(c3ccc(F)cc3)C2)CC1 (configuration not stated)	-1.259
CN1CCOC(CN(C(=O)COc2ccccc2)c2nccs2)C1 (configuration not stated)	132.7
Cc1cc(N2CCC(C(=O)O)(n3ccc(C(C)C)n3)CC2)nc(N)n1	-20.6
COc1ccc([C@@H]2CN(C(=O)CCc3cc(Cl)no3)C[C@H]2N(C)C)cc1	-5.122
CCN1C(=O)CCC12CCN(S(=O)(=O)c1ccccc1)CC2	-5.531
Cc1nc(CN2CCOCC3(CCCN(c4cnccn4)C3)C2)cs1.O=C(O)C(F)(F)F (configuration not stated)	-4.433
Cc1nc(CC(=O)N2CCC[C@H]2c2nc(C(C)C)no2)cs1	-12.82

Compound	Percent Effect [%]
CN(CCCc1cc(-c2ccc(F)cc2)n(C)n1)CC(=O)NC(N)=O	129.4
CS(=O)(=O)N1CCO[C@@H]2CN(C(=O)C3CCOC3)CC[C@@H]2C1 (some centres not stated)	99.33
COc1cccc(N2CCC(N3CCOC(C(F)(F)F)C3)CC2)c1 (configuration not stated)	11
Cc1cc(OC(F)F)c(C(=O)NCC(O)c2cccc(F)c2)s1 (configuration not stated)	-16.7
O=C(Cc1csc(-c2ccco2)n1)N1CCN(c2cnccn2)CC1	16.12
CN(C)C(CNS(=O)(=O)c1ccc(F)cc1F)c1cccn1C (configuration not stated)	-13.11
Cc1cccc(-c2c[nH]c(C3CCCN3C(=O)C3CCOCC3)n2)c1 (configuration not stated)	16.55
CS(=O)(=O)NC[C@H]1OC[C@@H](NC2CCC(F)(F)CC2)[C@@H]1O	-4.949
CCNC(=O)[C@@H]1C[C@H](N)CN1C(=O)Cc1cc(C)ccc1C	-8.677
CC(=O)N1C[C@@H]2CN(S(=O)(=O)C3CC3)CCO[C@@H]2C1	81.74
Cc1cccnc1CNc1ccc(C(=O)N2CCc3ccccc32)cn1	0
CNC(=O)[C@@H]1C[C@@H](NC(=O)Cc2nonc2C)CN1Cc1sccc1C	27.67
O=C(CCN1CCc2c(ncn2C2CC2)C1)NC1CCCC1	116.5
COc1ccc2[nH]nc(CN3CCC(C(C)N(C)C)CC3)c2c1 (configuration not stated)	2.332
COCCNC(=O)c1cc(F)ccc1NS(C)(=O)=O	-6.492
O=C(C1CCOCC1)N1C[C@H]2CC[C@@H]1CN(C1Cc3ccccc3C1)C2	13.64
O=C1CCc2cc(S(=O)(=O)NC(=O)c3ccc4c(c3)COC4)ccc2N1	-36.98
Cc1cc(NCc2cc3n(n2)CCCN(C(=O)C2CCC2)C3)ncn1	87.84
CCS(=O)(=O)N1CC[C@]2(C[C@@H](OCC3CC3)CO2)C1	-6.112
Cc1cccc(OCCCN2CCC(N(C)Cc3noc(C)n3)C2)c1 (configuration not stated)	112.7
CC(=O)NCC(=O)N1C[C@@H]2CC[C@H](Oc3ccccc3Cl)[C@@H]2C1	95.47
COC1COC2(CCN(CC3CC3)CC2)C1.O=C(O)C(F)(F)F (configuration not stated)	95.93
Cc1nc(CCNC(=O)C2CCN(C(C)C)CC2)sc1Cl	3.943

Compound	Percent Effect [%]
CS(=O)(=O)N1C[C@H]2CN(CC3CC3)C(=O)[C@H]2C1	101.9
CC(C)N(Cc1cnn(C)c1)CC1CCCN(S(C)(=O)=O)C1 (configuration not stated)	7.104
COC(=O)CS(=O)(=O)CCC(=O)N1CCCC1c1ccsc1 (configuration not stated)	0.3686
Cc1cccc(NC(=O)NCC2(N3CCOCC3)CCSC2)c1 (configuration not stated)	9.501
COc1ccc2c(c1)CCCN(C(=O)NCC1CCCO1)C2 (configuration not stated)	114.2
Cn1cc(CNc2ncnc3c2CCN(Cc2ccsc2)CC3)cn1	1.057
CCN(CC)CC(=O)NCCc1csc(N2CCCC2)n1	7.841
Cc1cc(C[C@@H]2CCC[C@H]2NCc2cc(F)ccc2F)on1.O=C(O)CC(O)(CC(=O)O)C(=O)O	83.79
Cc1cn2c(=O)c(-c3ccnc(N(C)C4CCCCC4)n3)cnc2s1	84.88
CN(Cc1nc(C2CC2)no1)C1CCCN(c2cccnn2)C1 (configuration not stated)	-5.639
Cc1oc(C(=O)O)cc1S(=O)(=O)Nc1cc(Br)ccc1Cl	106.9
O=C(Cc1ccc(F)cc1)N1CCCC(c2n[nH]c3nccnc23)C1 (configuration not stated)	91.78
Cc1ccc(C(=O)Nc2nnc(C(C)C)s2)c(-n2cnnn2)c1C	110.4
CSc1nc(C2CC2)nc(C)c1C(=O)NCc1ncc(C)o1	6.945
O=C(O)C1(Cc2cc(-c3cccc(F)c3)no2)CCOCC1	-9.48
CCOC(=O)[C@H]1[C@@H](O)C(=O)N(C)C12CCN(C(=O)CC(C)C)CC2	122.2
COCC1N(C(=O)N2CCOCC2)[C@H]2CC[C@]1(O)CC2 (some centres not stated)	110.4
CN(CCn1cccn1)C1CCCN(Cc2noc(C3CC3)n2)C1 (configuration not stated)	100.3
O=C(O)C(F)(F)F.O=C1CCC2(CCCN(C(=O)Cc3cccnc3)C2)N1 (configuration not stated)	-30.04
CN(C)C(=O)CS(=O)(=O)Cc1cc(Cl)c2c(c1)OCO2	2.003
CC(C)OCCCNC(=O)[C@@]12CNC[C@@H]1CN(S(C)(=O)=O)C2	4.002
CCn1cc(CN2C[C@H]3CC[C@@H]2CN(C(=O)c2ccncc2)C3)cn1	5.818
CS(=O)(=O)N1C[C@@H]2COC[C@]2(COCC(=O)N2CCCC2)C1	114.9

Compound	Percent Effect [%]
O=C(NCCNc1ncccn1)N1CCCC(C(F)(F)F)C1 (configuration not stated)	-15.03
COCc1noc(Cn2c(C3CC3)nc3ccccc32)n1	95.56
CN1CCN(Cc2noc(CC3CCc4ccccc43)n2)CC1 (configuration not stated)	3.539
O=C(O)C1CCCN(c2nc3c(-c4ccccc4)csc3c(=O)[nH]2)C1 (configuration not stated)	5.88
COc1ccccc1C(=O)N1CC(=O)N(CC(C)C)CC(O)C1 (configuration not stated)	116.8
CC(NCc1cnc(C2CCC2)s1)c1ccc(-n2cccn2)cc1 (configuration not stated)	-14.42
O=C1OCCN1c1cccc(CNS(=O)(=O)Cc2ccc(F)cc2)c1	-0.8668
COc1cc(-c2cc(NC3CCCC3)nc3[nH]ccc23)nc(N)n1	-4.005
CCOc1ccc(Cl)c(C(=O)NC(C(N)=O)c2ccccc2)n1 (configuration not stated)	-8.916
Cn1ncc2c(NCCn3cccc3)nc(C3CCCC3)nc21	12.23
CC(=O)N[C@@H](CC(C)C)C(=O)N1CCC(n2cc(C(C)(C)N)nn2)CC1	10.18
c1cnn(CC2CCCN2c2ncnc3sccc23)c1 (configuration not stated)	-19.57
CN(C)C(=O)N1CCC2(CCC(C(=O)N3CCCC3)O2)CC1 (configuration not stated)	-25.65
O=C(CC1Cn2ncnc2NC1=O)Nc1ccccc1 (configuration not stated)	119.2
O=C(C1CCC2(CCN(CC3CCOCC3)CC2)O1)N1CCCC1.O=C(O)C(F)(F)F (configuration not stated)	-34.36
Cc1ccc(C(=O)NCC2(O)CCOCC2)cc1F	-12.72
N#Cc1ccc(N2CCCN(CC(=O)N3CCC3)CC2)cc1	4.301
Cn1nc2c(cc1=O)CN(Cc1nnc(-c3ccc(F)cc3)o1)CC2	-3.918
CN(Cc1ccccc1)CC1CC2(CO1)CN(Cc1nccs1)C2 (configuration not stated)	11.68
c1cnn(-c2ccc(CN3CCOC(Cn4cncn4)C3)cc2)c1 (configuration not stated)	-5.555
